Compound activity as filed in PubChem BioAssay.
aSyn UTR act: Activators via SNCA 5'UTR binding, MLPCN; activity score, % (tested at 7.5 µM), hits read low; actives 7.1% (n = 300,000); alpha-synuclein 5'UTR reporter, activators screen; AID 1814; in the data active = activity score below about -60%
Of the large screens only hits and unclear results are named; the others gave an inactive call. A selection follows.

CCn1nnnc1SCC(=O)Nc1ccc2c(c1)OCCO2	aSyn UTR act -118.2
CCOC(=O)c1ccc(NCc2nc3ccccc3n2C)cc1	aSyn UTR act -172.2
O=C(NCC1CCCCC1)c1ccc(F)cc1Cl	aSyn UTR act -124
C/C(CC(=O)Nc1ccc(C)c(Cl)c1)=N\NC(=O)c1ccccn1	aSyn UTR act -70.6
Cc1ccc2nc(N(CCN(C)C)C(=O)c3ccc4c(c3)OCCO4)sc2c1	aSyn UTR act -110.3
Cc1cccc(C(=O)NC(C(=O)Nc2nc(-c3ccccn3)cs2)C(C)C)c1 (stereo not drawn)	none
CCOc1ccc(-c2nnc(SCC(=O)N3CCOCC3)o2)cc1	aSyn UTR act -113
O=C(Nc1ccc(F)cc1)c1csc(Cc2ccccc2)n1	aSyn UTR act -110
O=C1CC(c2ccccc2F)c2cc3c(cc2N1)CCC3 (stereo not drawn)	none
O=C(Nc1ccc(N2CCOCC2)nc1)c1ccc(Cl)cc1	aSyn UTR act -73
Cc1ccc(N=C2NC(=O)/C(=C/c3cccn3C)S2)cc1C	aSyn UTR act -127.3
Cc1cccc(C)c1OCc1cc(C(=O)N2CCC(C3CCCCC3)C2)no1 (stereo not drawn)	aSyn UTR act -159
CC(Oc1c(Cl)cccc1Cl)C1=NCCN1 (stereo not drawn)	aSyn UTR act -79.6
O=C(Cc1cccs1)Nc1nnc(-c2ccccc2)s1	aSyn UTR act -211.3
Cc1ccc(C(=O)Nc2ccc(N3CCN(C)CC3)nc2)cc1	aSyn UTR act -63
CSc1ccccc1OCc1cc(C(=O)N2CCSCC2)no1	aSyn UTR act -113
O=C(Nc1nccs1)c1ccc2c(c1)OCO2	aSyn UTR act -146
COc1cc(C)c(C(=O)CC(=O)c2c(C)cc(OC)cc2C)c(C)c1	none
Cc1onc(-c2ccccc2)c1C(=O)OCCOc1cccc(Cl)c1	aSyn UTR act -69.8
Cc1ccc(C(C)C)c(OCc2nc(-c3nonc3N)no2)c1	aSyn UTR act -92.2
COc1ccc(NC(=O)CSc2ccccn2)c([N+](=O)[O-])c1	aSyn UTR act -72
Cc1ccc(-c2cc(C(=O)N/N=C/c3c[nH]c4ccccc34)[nH]n2)cc1	none
C/C(=N\Nc1nc2ccccc2[nH]1)c1ccc2c(c1)OCCO2	aSyn UTR act -88
Brc1ccc(N/N=C(/N=Nc2nn[nH]n2)c2ccccc2)cc1	none
Cc1ccc(-c2nc3nc4ccccc4nc3n2Cc2ccco2)cc1	aSyn UTR act -124.5
COc1ccc(CN(C)CC(=O)Nc2ccccc2-c2ccccc2)c(OC)c1	none
S=c1nc(-c2ccccc2)oc2c1CCCC2	aSyn UTR act -144.4
CCCCCCOC(=O)c1ccc(N)cc1	aSyn UTR act -114
Cc1ccc(OCc2nnc(N)s2)cc1C	aSyn UTR act -62
CC(=O)Nc1nc2ccccc2n1Cc1ccccc1C	none
CCC(C)(C)c1ccc(Oc2ccc(N)cc2)cc1	none
CCOc1ccc(NC(=O)c2cccc3c2C(=O)N(Cc2cccnc2)C3)cc1	aSyn UTR act -111
COc1cccc(-c2nn(C)c3sc(C(=O)Nc4ccc5c(c4)OCCO5)cc23)c1	aSyn UTR act -101
O=C(Nc1cnn(Cc2ccccc2)c1)c1nc2ncccn2n1	aSyn UTR act -66.2
COc1ccc2nc(/N=C\N(C)C)sc2c1	aSyn UTR act -91.5
N#C/C(=N/Nc1ccc(OC(F)(F)F)cc1)C(N)=S	aSyn UTR act -71.3
O=C(N/N=C/C=C/c1ccc([N+](=O)[O-])cc1)c1cccs1	aSyn UTR act -77
Fc1ccc(-c2csc(N3CCOCC3)n2)cc1	aSyn UTR act -129
Cc1ccccc1-c1nnc(-c2cccs2)o1	aSyn UTR act -115.9
CC(=O)Oc1ccc2cc(-c3ccccc3)c(=O)oc2c1	aSyn UTR act -163
Cc1cc2ncn(C(=O)N3CCC(C)CC3)c2cc1C	aSyn UTR act -67
O=C(/C=C/c1cccs1)Nc1ccncc1	aSyn UTR act -126.1
COc1ccccc1OCc1cc(C(=O)N2CCCC(OCc3cccnc3)C2)no1 (stereo not drawn)	aSyn UTR act -134
COc1ccccc1NC(=O)Nc1ccc(-n2ccc(C(F)(F)F)n2)cc1	aSyn UTR act -212
CC1CCN(CCCNC(=O)c2ccc3c(=O)n(CCc4ccccc4)c(=O)[nH]c3c2)CC1	aSyn UTR act -74
O=C(NC1CCCCCC1)C(=S)NC1CCCCC1	aSyn UTR act -98
O=C(NC(=S)NCC1CCCO1)c1ccc(Cl)cc1 (stereo not drawn)	aSyn UTR act -106
Cc1ccsc1C1Nc2ccccc2-c2nc3ccccc3n21 (stereo not drawn)	aSyn UTR act -169.1
COc1ccc(C(=O)c2c[nH]c3ccccc23)cc1	aSyn UTR act -196
CSc1nnc(NC(=O)c2ccc3c(c2)OCO3)s1	none
Cc1[nH]c2ccccc2c1C(=O)NS(=O)(=O)Nc1ccc(Cl)cc1	aSyn UTR act -81.7
COc1ccc(C(=O)NC(=S)NC(C)C)cc1Br	aSyn UTR act -70
COc1ccc(C(=O)c2c(C(F)(F)F)oc3c2C(=O)c2ccccc2C3=O)cc1	none
O=C(Nc1ccc(F)cc1)Nc1ccccc1F	aSyn UTR act -180
Cc1ccnc(NC(=O)c2cccc(OC(F)F)c2)n1	aSyn UTR act -77.4
CCN(CC)c1ccc(/C=N/NC(=O)c2cnccn2)cc1	aSyn UTR act -84.7
Cc1ccn(-c2cc(O)c(-n3ccc(C)n3)cc2O)n1	aSyn UTR act -85
Cc1ccc2oc(-c3cccc(NC(=O)c4ccc(Br)o4)c3)nc2c1	aSyn UTR act -93.7
CC1CCc2c(sc(NC(=O)C3CCCO3)c2C#N)C1 (stereo not drawn)	aSyn UTR act -114
COc1cccc(C2=CC(c3cc(OC)ccc3OC)n3nnnc3N2)c1 (stereo not drawn)	aSyn UTR act -165.0
Fc1ccc(/C=N/Nc2cc(N3CCOCC3)ncn2)cc1	aSyn UTR act -88
COC(=O)c1ccc(NC(=O)C(=O)c2cccn2C)cc1	aSyn UTR act -109
CCCC1=Nc2cc(C(=O)NCCCOCC)ccc2Sc2ccccc21	none
COc1nc(C)ccc1-c1noc(-c2cccnc2)n1	aSyn UTR act -106.1
CNC(C)C#Cc1ccc2c(=O)c3cc(C)c(C)cc3oc2c1 (stereo not drawn)	aSyn UTR act -226.9
CC(/C=N/NC(=O)C(O)c1ccccc1)=C\c1ccccc1 (stereo not drawn)	aSyn UTR act -81
CNC(=O)c1ccc(Nc2nc(-c3ccccc3)nc3ccccc23)cc1	aSyn UTR act -90
O=C(Nc1cccc(Br)c1)c1ccc(OC2CSC2)cc1	aSyn UTR act -198
O=C(N/N=C/c1ccc(O)cc1)c1cccc(N/N=C/c2ccc(O)cc2)c1	aSyn UTR act -107.7
S=C(NCc1ccco1)Nc1cc(-c2ccccc2)[nH]n1	aSyn UTR act -68
Cc1ccc2nc(NC(=O)c3ccco3)sc2c1	none
O=C(N/N=C/c1ccc(Br)s1)c1ccc([N+](=O)[O-])cc1	none
Nc1ccc(-c2nc3ccccc3s2)cn1	aSyn UTR act -110
CCN(CC)c1ccc(NC(=O)Nc2cccc3ccccc23)cc1	aSyn UTR act -115
COc1cc2c(cc1NC(=O)C(C)OC(=O)/C=C/c1ccc(OC(F)F)cc1)oc1ccccc12 (stereo not drawn)	aSyn UTR act -150
